This is an account of results in PubChem BioAssay AID748 (Sanford-Burnham Center for Chemical Genomics, 2007).

Out of some 96,000 compounds screened, about 100 (0.1%) were called active.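 Rule for the calls: active = displacement above 50% at 20 µM plus a fluorescence interference ratio under 1.5; inactive = the rest.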 The entries come from a sample that favours actives as a whole. Measured potencies and affinities stand elsewhere.

The experiment addresses Bcl-2-like protein 10 (Homo sapiens) (UniProt Q9HD36). The experiment can be described thus: displacers of TR3 peptide from Bcl-B, primary screen, selectivity assay for Bfl-1 inhibitor project, biochemical, fluorescence polarization, FITC-TR3 peptide (AID 748).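 Note: plate controls were wells without compound for no effect and wells lacking Bcl-B protein for full effect.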 Conditions: FP displacement of FITC-TR3 peptide from Bcl-B; at 20 µM; hits give high values. (In general: Fluorescence polarisation rises when a labelled molecule tumbles more slowly, as on binding a larger partner.)
As to `CC(C(=O)OCC(=O)Nc1ncc(Cl)cc1Cl)N1C(=O)c2ccccc2C1=O` (stereo not drawn), the displacement was 21.3% (inactive). The result for `CCN(CC)CCC(=O)NC(C)(C)Cc1ccc(O)cc1` reads -7.8% (inactive); that for `CCOC(=O)c1sc(/N=C/N(C)C)c(C(=O)OCC)c1C`, -16.8% (inactive); that for `COC(=O)CSc1nc2sc3c(c2c(=O)n1C1CCCCC1)CCN(C)C3`, -62.9% (inactive). For the compound `COc1ccc(Nc2nc(N3CCCC3)c3ccccc3n2)cc1`, the displacement is 12.9% (inactive). The result for `Cc1cc(=O)oc2cc(OCC(=O)N3CCc4ccccc4C3)ccc12` reads -2.9% (inactive); that for `CCn1c(SCC(=O)OC)nc2sc3c(c2c1=O)CCC3`, 46.6% (inactive); that for `CCCOc1cc(C)nc(-c2ccccc2O)n1`, -2.4% (inactive). For the compound `Cc1cc(C)nc(Nc2ccc(C(=O)O)cc2)n1`, the displacement is 1.7% (inactive). Regarding `O=C1NC2(CCCCC2)NN1c1ccccc1`, the displacement is -5.6% (inactive). The result for `NC(=S)N/N=C/c1ccc(-c2cccc([N+](=O)[O-])c2)o1` reads -3.1% (inactive). To `Cc1cc(C)c(C)c(S(=O)(=O)NCC(=O)O)c1C` belongs 2.8% (inactive); to `CC(C)c1nnc(NC(=O)CCN2C(=O)c3ccccc3C2=O)s1`, -5.9% (inactive); to `COc1ccccc1-c1nn2c(-c3ccccc3Cl)nnc2s1`, 5.7% (inactive). Consider `C/C(Cl)=C/Cn1c(=O)c2c(nc(Br)n2Cc2ccccc2)n(C)c1=O`, for which the displacement is 4.3% (inactive). `CCOC(=O)c1c(COC(=O)c2ccco2)nc2ccccc2[n+]1[O-]`: the displacement is -4.9% (inactive).

Turning to `CC(C)(C)C(=O)CSc1nccc(=O)[nH]1`, the displacement was 2.2% (inactive). To `CC(C)CC(C(=O)Nn1cnnc1)N1C(=O)c2ccccc2C1=O` (stereo not drawn) belongs -8.4% (inactive). The result for `COc1ccc(C(CNC(=O)c2ccc(S(=O)(=O)N3CCOCC3)cc2)N2CCCCC2)cc1` (stereo not drawn) reads 0.7% (inactive); that for `CCCn1c(C)cc(-c2csc(N)n2)c1C`, 10.4% (inactive). To `COc1ccc(S(=O)(=O)N2CCCC2C(=O)Nc2ccc(C)cc2)cc1` (stereo not drawn) belongs -2% (inactive); to `CCN1CCN(c2cc(C)c3cc(NC(=O)c4cccnc4Cl)ccc3n2)CC1`, 25.4% (inactive). In the case of `COC(=O)[C@H](Cc1ccccc1)NC(=O)NCc1ccc(S(N)(=O)=O)cc1`, the displacement was 3% (inactive).

For the compound `CCCOP(=O)(OCCC)C(Nc1ccc(C(C)C)cc1)c1ccc([N+](=O)[O-])cc1` (stereo not drawn), the displacement is 13.7% (inactive). The result for `CCc1cc(C(=O)Cc2cnn(-c3ccccc3)c2)c(O)cc1O` reads -5.9% (inactive).

Turning to `Cc1ccc(CC(=O)NC(C)CCc2ccccc2)cc1` (stereo not drawn), the displacement was 1% (inactive). The result for `O=C(Nc1ccc2c(c1)OCO2)c1cnn2c(C(F)(F)F)cc(-c3ccco3)nc12` reads 10.1% (inactive); that for `COc1ccc(C)cc1NS(=O)(=O)c1cn(C)c(=O)n(C)c1=O`, -4.4% (inactive); that for `NC(=O)c1cc(Cc2ccccc2)sc1NC(=O)c1ccco1`, 0% (inactive). To `c1ccc(-c2nn3c(Cn4nnc5ccccc54)nnc3s2)cc1` belongs 0% (inactive); to `O=C(N1CCOCC1)N1CCN(c2nc(-c3ccccc3)cs2)CC1`, -0.8% (inactive).

On to `CCCCn1c(CCC(=O)O)ccc1-c1cccs1`, for which the displacement is 4.3% (inactive).

For `COc1ccccc1NC(=O)CNC(=O)c1ccc(F)cc1`, the displacement was -4.7% (inactive). To `Cc1sc2nc(SCc3nc4ccccc4[nH]3)n(Cc3ccco3)c(=O)c2c1C` belongs -8.7% (inactive); to `NC(=O)C1c2ccccc2CSc2ccccc21` (stereo not drawn), -22.4% (inactive). The result for `COc1cc(NC(=O)COC(=O)c2nc3nc(C)cc(C)n3n2)cc(OC)c1` reads 0.7% (inactive); that for `Cn1cccc1-c1nc2ccc(NC(=O)c3ccc([N+](=O)[O-])cc3)cc2[nH]1`, 3.8% (inactive). The result for `Cc1cc(Cl)cc(Cl)c1OCC(=O)NCc1ccco1` reads -20.9% (inactive); that for `Cc1ccc2oc(-c3cccc(NC(=O)c4ccc(Br)o4)c3)nc2c1`, -23.6% (inactive). As to `Cc1ccc(OCC(=O)Nc2ccc(N3CCOCC3)cc2)cc1`, the displacement was 4.4% (inactive).

For the compound `COc1ccccc1-c1nnc2sc(COc3ccccc3)nn12`, the displacement was 0.4% (inactive). The result for `CCS(=O)(=O)N1Cc2ccccc2CC1C(=O)N1CCN(c2ccccc2)CC1` (stereo not drawn) reads 27% (inactive); that for `COc1ccccc1NC(=O)Cc1noc(CSc2cccc[n+]2[O-])n1`, -8.6% (inactive). The result for `OC1CCN(c2ncnc3nc[nH]c23)CC1` reads 2.2% (inactive); that for `Cc1ccc(CC(=O)OCCNC(=O)c2cccnc2)cc1`, 1.8% (inactive). The result for `CC1(C)OC(=O)C2(Cc3ccccc3N3CCCCC32)C(=O)O1` (stereo not drawn) reads 3.5% (inactive); that for `COCCNC(=O)CCCn1c(=O)c2ccccc2n(CC(=O)NCCC2=CCCCC2)c1=O`, -8.5% (inactive).

For the compound `COC(=O)c1oc2ccc(Br)cc2c1NC(=O)c1ccccc1`, the displacement was -10.4% (inactive). To `CC(=O)c1ccc(N2CCN(c3ncc(C(F)(F)F)cc3Cl)CC2)cc1` belongs -8.1% (inactive); to `CCOc1ccc(/C=N/NC(=O)COc2ccccc2-c2ccccc2)cc1`, 9.4% (inactive); to `O=C(OCC(=O)N1CCN(C(=O)c2ccco2)CC1)c1cc(-c2ccc(F)cc2)nc2ccccc12`, 8.8% (inactive). As to `Cc1oc2cc3c(C(=O)N4CCCCC4)c(C)oc3cc2c1C(=O)N1CCCCC1`, the displacement was 6.1% (inactive). In the case of `O=C(Nc1ccc2nsnc2c1)N1CCCCCC1`, the displacement was 1.1% (inactive). To `NC(=O)NC(CC(=O)OCC(=O)NC(=O)NCc1ccco1)c1ccc(Cl)cc1` (stereo not drawn) belongs 0.6% (inactive). The result for `NC(=O)c1cc(N)ccc1N1CCCC1` reads 7.2% (inactive); that for `CC(=O)Nc1ccc(NC(=O)Cn2cc3c(n2)CCCC3)cc1`, -10.4% (inactive). The result for `CC(C)c1cc(=O)oc2c3c4c(cc12)CCCN4CCC3` reads 59.5% (inactive); that for `CC(NC(=O)CSc1nnc(CC(=O)Nc2ccc(Cl)c(Cl)c2)n1C)c1ccccc1` (stereo not drawn), -13.6% (inactive).

On to `Cc1cc(C)cc(OCC(=O)OCC(=O)Nc2ccc(Cl)cn2)c1`, for which the displacement was -13.6% (inactive). The result for `Nc1cc(C(=O)O)ccc1N1CCCCCC1` reads 7% (inactive); that for `Cc1ccc(C(C(=O)NCc2ccco2)N(C(=O)Cn2nnc3ccccc32)c2ccccc2)o1` (stereo not drawn), 2.5% (inactive). The result for `O=C(COC(=O)CCc1ccccc1)Nc1ncc(Cl)cc1Cl` reads 24.2% (inactive); that for `O=C(CSc1ccccc1Cl)c1ccco1`, 3.7% (inactive). To `O=C(Nc1ccc(F)cc1F)c1noc2c1CCC2` belongs 46.1% (inactive); to `Cc1ccc(S(=O)(=O)CCC(=O)OCC(=O)Nc2ncc(Cl)cc2Cl)cc1`, 24.5% (inactive).

As to `Cc1cc(N)ccc1-n1c(C)ccc1C`, the displacement is -6.6% (inactive). `CN(C)S(=O)(=O)N(CC(=O)Nc1ccc(F)c(F)c1)c1ccccc1`: the displacement is 18% (inactive). The result for `O=C(CCCN1C(=O)CCC1=O)Nc1ccccc1F` reads 38.1% (inactive); that for `Cc1cccc(NC(=O)c2cc(-c3ccco3)nc3ccccc23)n1`, 41.4% (inactive); that for `O=C(Cc1cccs1)Nc1nnc(CCc2ccccc2)s1`, -0.1% (inactive).

Consider `CS(=O)(=O)Nc1ccccc1C(=O)Nc1ccc2c(c1)OCCO2`, for which the displacement is -6.4% (inactive). To `CCOC(=O)C1C(C#N)=C(N)OC(C)=C1c1ccncc1` (stereo not drawn) belongs 11.4% (inactive). To `Cc1cc(C)n(Cc2ccc(C(=O)O)cc2)n1` belongs -12.7% (inactive).
